Source: PubChem BioAssay
Many of the other results were omitted from the sample, so hits are more common in it than they were.
Pf Dd2 inh – blocks in vitro growth of P. falciparum Dd2. P. falciparum Dd2 growth, SYBR Green, 72 h. Potency, µM (doses to about 28.9 µM), for inactives: top-dose activity, negative = inhibition, most hits filed as inhibitors. hit rate 4.3% among 120,000; active = well fitted inhibition curve with a large enough effect;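 note: plate controls were DMSO vehicle for no effect and reference drug for full effect; nearly all actives have a fitted effect of over 65% in size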
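Infected erythrocytes (Dd2, 0.3% parasitemia, 2.5% hematocrit final) are added to compound in RPMI-1640/Albumax II medium, grown 72 h at 37C in low oxygen, then lysed with saponin/Triton-X containing SYBR Green and read by fluorescence.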
Active calls of the source: *; i = inactive; [ ] = dose if it differs, or a comment. Potency is the fitted concentration of half-maximal effect.

SMILES	Pf Dd2 inh
COC(=O)CNC(=O)c1nc(-c2ccc(Cl)cc2Cl)c2cnccn12	-22.0%
CCN(CC)CCCNc1cc(-c2ccccc2)nc(C)n1	-26.9%
COc1ccc(CNC(=O)Cn2c(=O)oc3cc(S(=O)(=O)N4CCCC4)ccc32)cc1	-0.5%
CC(=O)Nc1ccc(NC(=O)c2cc3n(n2)CC(c2ccc(Br)cc2)OC3)cc1 (configuration not stated)	-13.0%
COC[C@@H]1CN(C(=O)C2CC2)C[C@H]1c1ccncc1	3.1%
Cc1ccc(C)c(N2CCN(C(=O)c3ccc(NC(=O)c4nsc5ccccc45)cc3)CC2)c1	50.1%[0.594 µM]
O=C(Cn1c(=O)oc2ccccc21)N1CCC2(CC1)NCCc1c2[nH]c2ccccc12	8.91µM*
COc1ccc(-c2cc(N3CCC(NC(=O)CCCc4ccccc4)CC3)n[nH]2)cc1	-16.2%
CCc1nc2c(=O)n(CC(=O)N3CCN(c4cccc(OC)c4)CC3)nc(C)c2s1	0.4%
COCCN1C(=O)c2ccccc2C(C(=O)Nc2ccc(OC)cc2OC)C12CCCC2 (configuration not stated)	-13.7%
Cc1ccc(NC(=O)N2CCC3(CC2)C(=O)N(CC(=O)N2CCCC2)CN3c2ccccc2)cc1	7.08µM*
Cc1cccc(-n2nc(C)c(CCC(=O)N3CCSCC3)c2Oc2ccccc2C)c1	8.91µM*
O=C(O)CCc1cc2n(n1)CCCN(C(=O)c1cc3c([nH]c1=O)CCC3)C2	29.7%
Cc1ccc(NC(=O)N2CCC(CCNC(=O)c3n[nH]c4ccccc34)CC2)cc1F	3.98µM*
COCc1c(C(=O)N[C@@H]2CN(Cc3cccnc3)C[C@H]2CN(C)C)noc1C	2.8%
CN1CCN(C(=O)c2cncc(N[C@H]3C[C@@H]4OCC[C@H]34)n2)CC1	-21.9%
CNCc1sc2ccccc2c1C	-17.7%[44.1 µM]
N#Cc1ccc(C(=O)N2CCC3(CC2)NC(=O)N(Cc2ccccc2Cl)C3=O)cc1	2.51µM*
CCCCN(C)CCCNC(=O)C1CCN(c2nc3ccc(CC)cc3s2)CC1	11.2µM*
Cc1nn(C)c2c1c(-c1ccccc1)cc(=O)n2Cc1ccccc1F	-2.4%
CN(CC1CCOC1)C(=O)c1cc(F)ccc1Cl (configuration not stated)	10.5%[5.79 µM]
CC(C)c1ccc(S(=O)(=O)N2CCCC(Cn3cnc4cccnc43)C2)cc1 (configuration not stated)	-13.8%
O=C(NCCN1CCCCC1)c1ccc(Cn2c(SCc3ccc(F)cc3)nc3cccnc32)cc1	7.08µM*
Cc1ccc(Cc2nc3ccccc3nc2SCC(=O)N2CCN(c3ccc(F)cc3)CC2)cc1	19.9%
O=C(NCC1(COc2cccnc2)C[C@@H](O)[C@@H](O)C1)c1ccc(F)cc1 (some centres not stated)	-8.2%[44.1 µM]
SMILES	Pf Dd2 inh
O=C(CCC1N=C2c3ccccc3N=C(SCc3cccc(Cl)c3)N2C1=O)N1CCN(c2ccccc2)CC1 (configuration not stated)	11.2µM*
Cc1ccc(O[C@H]2COCC[C@H]2NC(=O)c2ccc(-c3ccn[nH]3)cc2)cn1	-8.0%
CCC1=Nc2cc(C(=O)NC3CCC(C)CC3)ccc2Sc2ccc(C)cc21 (configuration not stated)	10µM*
O=C(c1ccc2c(c1)N(Cc1cccc(Cl)c1)C(=O)c1ccccc1S2=O)N1CCC(Cc2ccccc2)CC1 (configuration not stated)	-24.5%
O=C(C1CCN(S(=O)(=O)c2ccc(Br)s2)CC1)N1CCN(c2cccc(C(F)(F)F)c2)CC1	-4.5%
CCOC(=O)c1cc(S(=O)(=O)NCc2cccc(Cl)c2)[nH]n1	17.7%
CCCNC(=O)c1ccc2c(c1)N=C(CCC)c1ccccc1S2	i
COc1ccc(CNC(=O)[C@@H]2C[C@@H](c3ccc(F)cc3)N(Cc3ccccc3)C2)cc1OC	i
Cn1ccnc1CNC(=O)C[C@@H]1C[C@H]2O[C@H](CNCc3ccccc3C(F)(F)F)[C@@H](O)[C@H]2O1	10.8%
COc1ccc(-c2noc(-c3cccn3CC(=O)Nc3ccc(N(C)C)cc3)n2)cc1F	0.1%
COc1ccc(CN2CCc3ncc(C(=O)NCc4cccc(Cl)c4)n3CC2)cn1	-12.2%[44.1 µM]
CC(C)(C)C(=O)N[C@H]1C[C@@H](Cc2cc(COc3ccccc3)on2)C1(C)C	-6.7%[44.1 µM]
Cc1ccc2nc(C(=O)N[C@H](c3cnn(C)c3)C3CC(O)C3)cn2c1 (some centres not stated)	-7.3%
CC(C)C[C@@H]1N[C@H](C(=O)NCc2ccccn2)Cc2cn(Cc3ccncc3)c3cccc1c23	-29.3%
O=C(NCCCN1CCCCC1)c1cn2ccnc(-c3ccccc3)c2n1	i
Cc1ccc(-c2cc3c(=O)n(CCNC(=O)Cc4ccccc4Cl)ccn3n2)c(C)c1	-7.0%
Clc1ccc(-c2noc3ncnc(NC4CCCCC4)c23)cc1	-18.5%
CCOc1ccc(C(=O)N2CCC3(CCCNC3=O)C2)cc1Cl (configuration not stated)	3.1%
C#CCN(C)Cc1nc(C2(O)CCN(C3CCC3)CC2)cs1	10µM*
COc1cccc(NC(=O)N2CCC[C@@H](O)[C@H](NC(=O)c3ccc(OCCN4CCCC4)cc3)C2)c1	-15.6%
Cc1ccc2oc(=O)c3cnn(CC(=O)Nc4cccc(C(F)(F)F)c4)c3c2c1	1.12µM*
CC(C)n1ccnc1CN1CCc2onc(-c3ccc(Cl)cc3)c2C1	12.6µM*
CCSc1nc2c(c(=O)[nH]c(=O)n2C)n1CC(O)COc1ccc(Cl)cc1 (configuration not stated)	i
Cc1ccc(NC(=O)C2CCCN2S(=O)(=O)c2cccc3nsnc23)c(Br)c1 (configuration not stated)	7.08µM*
CCOc1ccc(C(=O)NC2CCN(c3cc(-c4ccc(OC)cc4)[nH]n3)C2)cc1 (configuration not stated)	i
SMILES	Pf Dd2 inh
CC(c1cccs1)N(C)Cc1ccc(F)cc1 (configuration not stated)	0.7%[44.1 µM]
Cc1ccc(C(=O)N2CCc3cn(C)c4cccc(c34)C2)cc1	-23.1%
Cc1cc(=O)n(CC(=O)NCc2ccc3c(c2)OCO3)c(N2CCc3ccccc3C2)n1	i
Cc1cc(C(=O)N2CCC[C@H](n3c(=O)n(CC4CC4)c4cccnc43)C2)n(C)n1	-19.0%
Cc1nnc(N2CCC(C(=O)NC(C)C)CC2)c2nn(-c3ccccc3)c(C)c12	8.6%
COCC1CN(C(C)=O)CC12CCN(C(=O)COc1ccccc1)CC2 (configuration not stated)	-17.7%
O=C(O)CCNc1c(-c2ccc(F)cc2)nc2cnccn12	-6.7%
CN(Cc1nccn1C)C(=O)C1CCC(=O)N(CCc2ccccn2)C1 (configuration not stated)	0.9%
CN(C)c1ccc(C(CNS(=O)(=O)c2ccc(Cl)cc2)N2CCCC2)cc1 (configuration not stated)	12.6µM*
COc1ccc(C)cc1NC(=O)C1CN(S(=O)(=O)C2CC2)CC12CCCCC2 (configuration not stated)	i
COc1ccc(C2C=C(c3ccccc3)Nc3nc(NS(=O)(=O)c4ccc(Cl)cc4)nn32)cc1 (configuration not stated)	3.8%
CCCNC(=O)C1COC2(CCN(C(=O)Cc3ccccc3)CC2)N1C(=O)c1cccc(C)c1 (configuration not stated)	i
CC1=C[C@@H](CN)[C@H](C(C)C)C[C@H]1Cc1nc2ccc(C)cc2[nH]1	10µM*
COc1ccc(Cl)cc1C(=O)NC1CCN(c2cc(-c3ccc(F)cc3)[nH]n2)C1 (configuration not stated)	-12.3%
COc1ccc(S(=O)(=O)NCCc2csc(-c3cccc(F)c3)n2)cc1OC	i
